Paper PMC4336329 (PLoS ONE, 2015)
In all, about 310,000 compounds went through this assay and about 14,000 (4.5%) showed an effect of 50% or more. Effects have a minus sign here. Only a selection was taken, and strong results are over-represented in it overall.

Target: human ether-à-go-go-related gene (hERG) potassium channel (human, UniProt Q12809)
Experiment: primary screen, population patch clamp on CHO cells stably expressing hERG; higher = less effect of the substance
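Further: peak tail current of the secondary pulse compared with the same well before compound.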

Sequence of human ether-à-go-go-related gene (hERG) potassium channel (Q12809 whole entry, looked up): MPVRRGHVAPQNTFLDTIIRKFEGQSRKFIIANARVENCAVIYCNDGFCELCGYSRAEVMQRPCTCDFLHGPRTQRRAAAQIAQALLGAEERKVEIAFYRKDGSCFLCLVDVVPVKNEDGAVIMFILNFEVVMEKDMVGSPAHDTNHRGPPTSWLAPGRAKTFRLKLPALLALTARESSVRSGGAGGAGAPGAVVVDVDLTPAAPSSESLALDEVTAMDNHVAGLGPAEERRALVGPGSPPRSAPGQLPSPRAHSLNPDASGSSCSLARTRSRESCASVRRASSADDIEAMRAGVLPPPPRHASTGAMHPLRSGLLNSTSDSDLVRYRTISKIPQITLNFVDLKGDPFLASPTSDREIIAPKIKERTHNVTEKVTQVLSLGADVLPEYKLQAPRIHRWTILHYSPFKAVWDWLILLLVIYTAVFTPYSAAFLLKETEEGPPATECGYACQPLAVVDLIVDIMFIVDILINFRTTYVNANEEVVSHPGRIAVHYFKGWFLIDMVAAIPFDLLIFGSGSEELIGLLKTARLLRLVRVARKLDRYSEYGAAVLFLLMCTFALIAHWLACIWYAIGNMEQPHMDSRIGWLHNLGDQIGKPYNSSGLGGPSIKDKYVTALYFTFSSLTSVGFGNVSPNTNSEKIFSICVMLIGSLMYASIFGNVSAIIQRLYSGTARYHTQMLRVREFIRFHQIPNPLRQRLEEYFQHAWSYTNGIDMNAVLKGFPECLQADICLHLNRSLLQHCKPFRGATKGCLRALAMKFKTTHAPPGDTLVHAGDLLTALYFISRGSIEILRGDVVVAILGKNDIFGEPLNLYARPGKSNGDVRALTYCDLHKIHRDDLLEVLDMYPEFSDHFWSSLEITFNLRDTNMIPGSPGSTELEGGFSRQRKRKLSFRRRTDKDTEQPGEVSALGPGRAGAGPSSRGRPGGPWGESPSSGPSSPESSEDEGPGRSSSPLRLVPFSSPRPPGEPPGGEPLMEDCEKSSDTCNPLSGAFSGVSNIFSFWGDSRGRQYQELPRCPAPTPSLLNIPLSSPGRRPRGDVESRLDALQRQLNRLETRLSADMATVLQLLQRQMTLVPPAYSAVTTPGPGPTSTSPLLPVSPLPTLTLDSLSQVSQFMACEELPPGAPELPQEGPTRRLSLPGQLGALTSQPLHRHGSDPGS

Compound	hERG current change (%, negative = inhibition) at 10uM [%]
CC(=O)C1C(c2ccc3ncccc3c2)NC(=O)NC1(O)C(F)(F)F (centres unmarked)	10.9
COc1ccc(OCc2n[nH]c(=S)n2-c2ccc(C)cc2)cc1	0.659
COc1cc(/C=N/NC(=O)Cc2ccccc2)ccc1Oc1ccc([N+](=O)[O-])cc1[N+](=O)[O-]	1.03
Cc1nc(Nc2cccc(O)c2)c2c3c(sc2n1)CCC3	-1.85
Cc1ccccc1NC(=O)CN1C(=O)NC(C)(CCc2ccccc2)C1=O (centres unmarked)	22.2
O=C1CCN(Cc2ccc(O)cc2)CCN1[C@H](CO)Cc1ccccc1	2.51
CCCC(=O)C1C(=O)CC(C)(C)C(c2cc(C)no2)C1=O (centres unmarked)	-6.76
Cc1cc(CNC(=O)c2cccc(OC3CCN(S(=O)(=O)N(C)C)CC3)c2)on1	0.225
COc1ccc(C[C@H](N)C(=O)N[C@H]2[C@@H](O)[C@H](n3cnc4c(N(C)C)ncnc43)O[C@@H]2CO)cc1.Cl	-5.25
O=C1OC/C(=C(/O)c2ccc(Cl)cc2)C1=O	17
CN1CCCC(OC(=O)c2ccc(S(=O)(=O)N(C)C)cc2)C1.Cl (centres unmarked)	8.58
Cc1nc(Sc2nnnn2-c2ccccc2)c(C#N)c(C)c1C	-21.3
NS(=O)(=O)c1ccc(CCNC(=O)Cn2c(=O)c3cccn3c3cccnc32)cc1	22.3
CC1CCN(CCCNC(=O)CN2CCN(Cc3ccc(Cl)cc3)C2=O)CC1	-55.2
O=C(NCc1ccccn1)Nc1ccc(Cl)cc1	13.9
Cc1ccc(NC(NC(=O)c2ccccc2[N+](=O)[O-])C(Cl)(Cl)Cl)cc1 (centres unmarked)	-5.27
CC1(C)Cc2cccc(OCC(=O)OCC(=O)c3ccccc3)c2O1	1.43
Cc1ccc(C)c(S(=O)(=O)C(C#N)c2nc3ccccc3nc2N2CC(C)OC(C)C2)c1 (centres unmarked)	4.01
N#Cc1cc2ccccc2nc1SCC(=O)Nc1ccc(S(=O)(=O)N2CCCC2)cc1	6.03
Cc1ccc(C(=O)NCCN2C3=NC[C@@H](Cc4ccccc4)N3C[C@H]2Cc2ccc(O)cc2)cc1Br	-71.1
Cc1nc(Cl)c2oc3ccccc3c2n1	9.28
CCc1ccc(OCC(=O)Nc2nnc(-c3ccco3)s2)cc1	11.5

Compound	hERG current change (%, negative = inhibition) at 10uM [%]
OCC1(Cc2ccccc2)CCN(Cc2ccc(-c3ccco3)cc2)CC1	-66.6
CN1CCN(c2ccc(NC(=O)c3cccc(OCc4ccccc4)c3)cc2)CC1	-8.95
CN1CCN(c2ccc(S(=O)(=O)N3CCCCC3)cc2NC(=O)COc2cccc(Cl)c2)CC1	-49.1
O=C(CSc1nnc(-c2ccncc2)o1)Nc1nncs1	15.5
Cc1ccc2c(CN3CCOCC3)cc(=O)oc2c1C	0.23
O=c1oc2ccccc2cc1-c1cn2cccnc2n1	1.91
CCOc1cc(CNC(C)(C)C)ccc1OCC(=O)Nc1cccc(C(F)(F)F)c1.Cl	-13.7
Fc1ccccc1N1CCN(CC2CCCCC2)CC1	-1.99
O=C(O)c1cc2nc(-c3ccccc3)cc(-c3ccccc3)n2n1	6.39
O=c1c2cc(NC(=S)NC3CCCCC3)ccc2nc2n1CCCCC2	-70.2
O=[N+]([O-])c1ccc(OCCOCCOc2ccc([N+](=O)[O-])cc2)cc1	-16.6
CC1CCc2nc(NC(=O)CN3CCN(c4ccccc4)CC3)sc2C1 (centres unmarked)	-6.29
COc1ccc(C2=NN(CCC(=O)NCc3ccc4c(c3)OCO4)C(=O)CC2)cc1	-18.8
CCOc1cc(CNC2CCCC2)ccc1OCc1ccccc1Cl.Cl	-50.6
C#CCOCCOCCOCCNc1nc(N2CCN(C(=O)[C@H]([C@@H](C)CC)n3cc([C@@H](N)CO)nn3)CC2)nc(N2CCN(C(=O)[C@H](CCCCN)n3cc([C@@H](N)CC(C)C)nn3)CC2)n1.Cl	-0.687
CC1=C/C(=C\C=C(C#N)C#N)N(C)c2ccccc21	9.34
CN(CC(=O)NCCc1ccc(F)cc1)Cc1ccccc1	-2.73
CC(=O)Nc1ccc(S(=O)(=O)NCCC(=O)Nc2cc(C)ccn2)cc1	7.68
CCOCCCNCc1cc(Br)ccc1OCc1ccccc1	-68.1
COc1ccc(CN2CN(C3CCCC3)CSC2=S)cc1	2.66
COc1cc(NC(=O)c2c3c(nc4ccccc24)CCC3)cc(OC)c1	11.3
COC(=O)[C@@H](NC(=O)N(C1CCCCC1)C1CCCCC1)C(C)C	-7.86

Compound	hERG current change (%, negative = inhibition) at 10uM [%]
O=C1CCc2cc(S(=O)(=O)N3CCC(C(=O)NCc4ccccn4)CC3)ccc2N1	16.9
Cc1c(Cl)cccc1NC(=S)NCc1ccccc1	16.5
Cc1sc2ncnc(N3CCC(C(=O)Nc4ccccc4C(C)(C)C)CC3)c2c1C	-15.2
COc1ccc(S(=O)(=O)N2CCCC(C(=O)N3CCN(c4ccccc4)CC3)C2)cc1Cl (centres unmarked)	-62
Cn1cnnc1SCC(=O)N1N=C2/C(=C/c3ccco3)CCCC2C1c1ccco1 (centres unmarked)	-25.6
Cl.OC(CCCN1CCCCC1)(c1ccccc1)c1ccccc1	-44
Cc1cn2c(=O)c(C(=O)N3CCN(c4ccccc4F)CC3)cnc2s1	-6.27
O=C(CCNC(=O)C1CCN(S(=O)(=O)c2ccc(F)cc2)CC1)NCc1ccccc1	2.4
O=C(c1cnn2c(C(F)F)cc(-c3ccccc3)nc12)N1CCCc2ccccc21	-3.45
Cn1c(-c2ccc(Br)cc2)cnc1NCc1cccnc1	-41.3
Cc1oc(-c2ccc(Cl)cc2)nc1CN1CCC(C(=O)NCc2ccco2)CC1	-71.2
CCOC(=O)c1ccc(NC(=O)COc2ccccc2CNC2CCCC2)cc1.Cl	-78.1
CCOC(=O)c1nn(-c2ccc(C)cc2)c(=O)cc1OCC(=O)N1CCN(c2ccccc2)CC1	-51.9
COc1ccccc1C(=O)C1CCCN(Cc2cnc(C)s2)C1 (centres unmarked)	-8.13
COc1ccc(OCC(=O)N2CCN(C(=O)c3ccc(F)cc3)CC2)cc1	-20.2
COc1ccc(N(CC(=O)NCc2ccc3c(c2)OCO3)C(=O)c2csnn2)cc1	-13.6
O=C(c1ccc2c(=O)n3c(nc2c1)CCCCC3)N1CCN(c2ccc([N+](=O)[O-])cc2)CC1	-73
O=C(CSc1nc2ccccc2c(=O)n1CCCN1CCOCC1)Nc1ccc2c(c1)OCO2	-43.6
CCOc1ccc2nc(C(=O)N3CCCC(C)C3)sc2c1 (centres unmarked)	-2.28
COc1ccc(Nc2nc(N)nc(COc3ccc(OC)cc3)n2)cc1	4.75
O=C(N/N=C/c1ccc(OC(=O)c2cccc(F)c2)cc1)c1cccnc1	-69.6
COc1ccc2c(c1)C(=O)Cc1ccccc1O2	0.762

Compound	hERG current change (%, negative = inhibition) at 10uM [%]
CC(C)c1ccc(NC(=O)C2CSC3(C)CCC(=O)N23)cc1 (centres unmarked)	2.4
O=[N+]([O-])c1ccc(NCCNS(=O)(=O)c2ccccc2)cc1	-38.9
Cc1cc(C)n(C(=O)C2CCCN2S(=O)(=O)c2ccc(Cl)cc2)n1 (centres unmarked)	-7.48
Cc1nnc(N2CCCC(C(=O)NCc3ccccc3F)C2)c2nn(-c3ccccc3)c(C)c12 (centres unmarked)	-51.2
O=C(NCCN1CCOCC1)/C(=C/c1ccccc1)NC(=O)c1ccccc1	-16.4
O=S1(=O)CCS(=O)(=O)C1c1ccccc1	-1.95
CS(=O)(=O)N(Cc1ccc(C(=O)NN=C2CCCCCC2)cc1)c1ccccc1	-7.08
CC1CCCC(NCC(O)COC(c2ccc(F)cc2)c2ccc(F)cc2)C1C (centres unmarked)	-71.6
Cc1cc2nnc(SC3CCCCN(C(=O)c4ccc(F)cc4)C3=O)n2c2ccccc12 (centres unmarked)	-13.2
Cc1c(C(=O)OCC(=O)NCc2ccco2)oc2ccccc12	2.46
COc1ccc(OCC(O)CN2CCCCC2)cc1.Cl (centres unmarked)	8.1
COc1ccc(-c2oc3ncnc(N)c3c2-c2ccccc2)cc1	6.52
CCn1nc(C)c(CN2CCc3c([nH]c4ccccc34)C2C(C)(C)C)c1C (centres unmarked)	-3.17
Cc1cc(C)n(C(=O)CCC2COc3ccccc3O2)n1 (centres unmarked)	-76.6
CCOC(=O)C1CCN(CC(O)COc2ccc(C(=O)CC)cc2)CC1.Cl (centres unmarked)	-68.5
CCc1nc(SCC(=O)NCCc2ccccc2)n[nH]1	-3.42
O=C(NCC1CCOCC1)c1ccc2nc(Cc3cccc(Cl)c3)oc2c1	-12.8
COc1ccc(-c2nn(-c3ccccc3C)cc2CNC(C)c2cn(C)nc2C)cc1F (centres unmarked)	-1.99
COc1ccc(CCNC(=O)C2CC(c3cccc([N+](=O)[O-])c3)=NO2)cc1 (centres unmarked)	-21.8
O=C(CN1CCC(n2nnc3cc(C(F)(F)F)ccc32)CC1)NCc1cccs1	-74.5
